In the library only some 3.8% were active in any assay of this set; here they are far more common.
VDR inhibitor = inhibitors of human vitamin D receptor. hit rate 0.93% among 400,000. P11473. Potency, µM, usual class: inhibitors. VDR-SRC2-3 peptide fluorescence polarization, 2 h
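Compounds are added to VDR with labelled SRC2-3 coactivator peptide and held 2 h at room temperature. Inhibition of the VDR–peptide interaction is then read as a change in fluorescence polarization.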
CBFb-RUNX1 inh = CBF-beta/RUNX1 interaction disruption | AlphaScreen CBFb-His/RUNX1-biotin binding, biochemical | 230,000 tested, under 10 active | Potency, µM (titrated, usually from 59.8 µM), most hits filed as inhibitors | Q01196+Q13951
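His-tagged CBF-beta and biotinylated RUNX1 (30 nM each) were premixed 20 min at room temperature, exposed to compound for 15 min, then given nickel-chelate and streptavidin AlphaScreen beads (50 ng each). After 90 min, AlphaScreen signal was read.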
PLK1 PBD block = inhibitors of human PLK1 polo-box domain binding. hit rate 2.8% among 360,000. AID 720504. Potency, µM, most hits filed as inhibitors. Plk1 PBD binding of FITC phosphopeptide, fluorescence polarization. P53350; also: series mostly up to about 57 µM; nearly all actives have a fitted effect of over 65% in size
KCNH2 3.1 inh = blocks the human KCNH2 3.1 channel isoform | U2OS KCNH2 3.1, thallium flux FluxOr; stronger effect = lower value | activity change, % (tested at about 1.8 µM) | hit rate 0.95% among 340,000;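 active = maximum activity change below -70%; inconclusive = maximum activity change from -70% to -50%; inactive = maximum activity change above -50%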;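 also: thallium influx rate constant from kinetic fluorescence after stimulation buffer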
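Steps: virus added to U2OS suspension (4 h, RT, dark); medium with 10% FBS added, cells plated, 37 C overnight; FluxOr/Red40 loading buffer 45 min RT; stimulation buffer, 2 min kinetic read; rate constant normalized.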
hERG WT inh = blocks the wildtype human KCNH2 potassium channel. Q12809. U2OS, BacMam KCNH2, thallium flux FluxOr; stronger effect = lower value. activity change, % at 1.84 µM. hit rate 0.37% among 340,000;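 active = maximum activity change below -70%; inconclusive = maximum activity change between -70% and -50%; inactive = maximum activity change above -50%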
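U2OS cells were transduced with wild-type KCNH2 virus (2.03 x 10^8 / mL) for 4 h at room temperature, then cultured overnight at 37 C. Thallium flux was read with FluxOr dye. Rate constants were normalized to DMSO controls.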
MBNL1-CUG inh = inhibitors of human MBNL1 binding to CUG repeat RNA; Potency, µM (doses to about 57.5 µM), hits mostly inhibitors; hit rate 0.036% among 280,000; Q9NR56; TR-FRET MBNL1-His/biotin-(CUG)12 binding, 665/545 ratio; AID 2675; active = well fitted inhibition curve with a large enough effect in the signal ratio, with a control signal flat, not every such curve was filed as active; inconclusive = small, poorly fitted or top-dose-only effect, or effect the other way, or a change in a side signal; inactive = no such curve, though single readings can be large or run the other way; the % refers to the signal ratio
Target sequence (Q9NR56 whole entry, looked up): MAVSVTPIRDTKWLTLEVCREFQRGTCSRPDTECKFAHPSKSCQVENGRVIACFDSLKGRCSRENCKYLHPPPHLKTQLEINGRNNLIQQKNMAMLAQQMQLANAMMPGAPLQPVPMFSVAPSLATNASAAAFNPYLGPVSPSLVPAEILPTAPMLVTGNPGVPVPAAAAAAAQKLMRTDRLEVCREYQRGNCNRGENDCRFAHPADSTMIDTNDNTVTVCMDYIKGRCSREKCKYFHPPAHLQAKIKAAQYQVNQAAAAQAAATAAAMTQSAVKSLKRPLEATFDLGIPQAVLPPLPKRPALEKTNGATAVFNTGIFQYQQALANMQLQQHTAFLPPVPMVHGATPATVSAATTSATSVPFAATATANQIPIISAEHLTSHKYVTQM
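His-tagged MBNL1 binding to biotinylated (CUG)12 RNA was measured by TR-FRET using terbium anti-His antibody (0.055 ng/ul final) and streptavidin-XL665 (5 nM final). Compounds were titrated 92 nM to 58 uM; 60 min at room temperature.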
Numbers stand for hits; - = inactive; ? = inconclusive; . = no result given; [ ] = another dose, or the depositor's remark. Unless noted, calls follow the shape of the dose curve; as a rule, active = well fitted curve in the direction sought with a large enough effect; inconclusive = small, poorly fitted or top-dose-only effect, or another doubt; inactive = no such curve, though single readings can be large; an effect the other way counts as inactive or inconclusive.

SMILES	VDR inhibitor	CBFb-RUNX1 inh	PLK1 PBD block	KCNH2 3.1 inh	hERG WT inh	MBNL1-CUG inh
CC(=O)Nc1ccc(Sc2ccccc2C(=O)Nc2ccc(F)cc2)cn1	-	-	19µM	-	-	-
COc1cccc(-n2c(C)nc3c(cnn3-c3ccc(Cl)cc3)c2=O)c1	-	-	21.2µM	-	-	-
Cc1ccc(O)c(C(=O)c2cnn(-c3ccccc3)c2)c1	?	-	3.36µM	-	-	-
Cn1c(=O)c2sccc2n2c(CCCC(=O)Nc3ccc(Oc4ccccc4)cc3)nnc12	-	.	.	.	.	.
O=C(NCc1ccco1)c1c2c(nc3ccccc13)CCC2	-	?	3µM	-	-	-
CC1(C)CC(=O)c2cnc(N)nc2C1	?	-	27µM	-	-	-
O=C1Nc2ccccc2C1=NN1CCCCCC1	-	.	-	-	-	.
CCOc1ccc(OCC)c(NC(=O)CSc2nnc(-c3cccnc3)o2)c1	-	-	-	-	-	-
CC1=CC(C)(C)N(C(=O)CSc2nnc(N)s2)c2ccccc21	-	-	-	-	-	.
Cc1ccc(-c2nc(C(=O)NC3CCCCCC3)no2)cc1	79µM	.	9.5µM	-	-	.
CCOCCCNC(=O)c1ccc2c(c1)ncn2-c1ccc(C)cc1C	?	.	18.9µM	-	-	-
Cc1cc(Cl)ccc1N=c1ssnc1Cl	?	-	1.5µM	-	-	-
Cc1cc(C)cc(NC(=O)Cn2c(=O)n(C(C)C)c(=O)c3oc4ccccc4c32)c1	-	.	.	.	.	.
CCOc1ccc(-c2cc(C(=O)NCc3ccccc3Cl)c3ccccc3n2)cc1	-	.	.	.	.	.
CC(C)C[C@@H](CNCC(=O)[C@H](Cc1c[nH]c2ccccc12)NC(=O)c1[nH]cnc1C(=O)N[C@H](CN)CC(C)C)NC(=O)c1nc[nH]c1C(=O)N[C@@H](CC(=O)O)C(=O)O	-	.	-	-	-	.
C=CCOn1c(=O)c(-c2ccc(Cl)cc2)[n+]([O-])c2ccccc21	-	.	?	-	-	?
O=C(NC1CCN(C(=S)NCc2ccco2)CC1)NC12CC3CC(CC(C3)C1)C2	-	-	29.9µM	-	-	-
COc1cc(=O)[nH]c(SCC(=O)Nc2nc3c(s2)CCCC3)n1	?	.	12µM	-	-	-
CNC(=O)c1c(N)sc2c1CCCCC2	.	-	.	.	.	-
CC[C@H](C)[C@H](NC(=O)[C@H](CCC(=O)O)NC(=O)[C@@H](N)CO)C(=O)N[C@@H](CCC(N)=O)C(=O)N[C@@H](CC(C)C)C(=O)N[C@@H](CCSC)C(=O)N[C@@H](Cc1cnc[nH]1)C(=O)N[C@@H](CC(N)=O)C(=O)N[C@@H](CC(C)C)C(=O)NCC(=O)N[C@@H](CCCCN)C(=O)N[C@@H](Cc1cnc[nH]1)C(=O)N[C@@H](CC(C)C)C(=O)N[C@@H](CC(N)=O)C(=O)N[C@@H](CO)C(=O)N[C@@H](CCSC)C(=O)N[C@@H](CCC(=O)O)C(=O)N[C@@H](CCCNC(=N)N)C(=O)N[C@H](C(=O)N[C@@H](CCC(=O)O)C(=O)N[C@@H](Cc1c[nH]c2ccccc12)C(=O)N[C@@H](CC(C)C)C(=O)N[C@@H](CCCNC(=N)N)C(=O)N[C@@H](CCCCN)C(=O)N[C@@H](CCCCN)C(=O)N[C@@H](CC(C)C)C(=O)N[C@@H](CCC(N)=O)C(=O)N[C@@H](CC(=O)O)C(=O)N[C@H](C(=O)N[C@@H](Cc1cnc[nH]1)C(=O)N[C@@H](CC(N)=O)C(=O)N[C@@H](Cc1ccccc1)C(=O)O)C(C)C)C(C)C	-	-	.	.	.	.
CCc1ccc(NC(=O)Cn2c(=O)c3cc(Cl)ccc3n3nncc23)cc1	-	.	.	.	.	.
C=CCOn1c(=O)c(-c2cccs2)[n+]([O-])c2ccccc21	-	-	0.844µM	-	-	?
Cc1cccc(NS(=O)(=O)c2ccc3c(c2)CCN3C(=O)C2CCC2)c1	-	.	.	.	.	.
O=C(CCCc1ccccc1)NC1CC(=O)N(c2ccc(F)cc2)C1 (stereo unspecified)	-	.	.	.	.	.
Oc1ccc(CNc2ccccc2)c2cccnc12	?	?	7.5µM	-	-	-
SMILES	VDR inhibitor	CBFb-RUNX1 inh	PLK1 PBD block	KCNH2 3.1 inh	hERG WT inh	MBNL1-CUG inh
CCOC(=O)N1CCN(C(=O)CSc2nnc(-c3cc(OC)ccc3OC)o2)CC1	?	-	3.36µM	-	-	-
CC(C)(C)c1cc(-c2csc(Nc3ccccc3)[n+]2Cc2ccc(C(=O)O)cc2)cc(C(C)(C)C)c1O	79.4µM	-	21.2µM	-	-	-
CCOC(=S)N/C(=N\S(=O)(=O)c1ccccc1)c1ccccc1	-	-	19µM	-	-	-
O=C(OCc1nc2scc(-c3ccccc3)c2c(=O)[nH]1)c1cccc([N+](=O)[O-])c1	-	-	30µM	-	-	-
CC(C)C(=O)NC(=S)Nc1sc2c(c1C(N)=O)CCCC2	?	-	18.9µM	-	-	-
COc1cc(-c2cc(OC)c3c(C)oc(C)c3c(=O)c2)ccc1OC(=O)c1cccc(Cl)c1	-	.	.	.	.	.

Screens as filed in PubChem BioAssay.
